Assay results reported in the supplement of paper PMC6555819.

Legend:
Test in all cases: PBM binding z-score (relative to random genomic background probes); higher = stronger binding; sequences stand for … in GC…GCGATTGACAGCGTAGAATGAAGG
[1] = system: RARb homodimer (NR concentration 270 nM)
Outline: (§1)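 Antibodies against each partner of ligand-free nuclear receptor dimers (one per run) detected binding on custom Agilent 4×180K protein-binding microarrays after 1 h incubation. The double-stranded probes had 34-nt variable regions carrying direct-repeat seeds, single-nucleotide variants, half-site ablations and random human genomic background sequences. Binding z-scores, from regression-normalized fluorescence, use the random background probes as reference.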

[2] = system: RARg homodimer (NR concentration 270 nM)
Outline: as §1

[3] = system: RXRa DBDmut IVT, anti-RXR (DBD mutation: RXRa K156A/R161A, NR concentration 90 nM)
Outline: as §1

[4] = system: RXRa homodimer (NR concentration 180 nM)
Outline: as §1

[5] = system: THRa:RXRa (NR concentration 90 nM, RXRa partner concentration 90 nM)
Outline: as §1

[6] = system: THRa homodimer (NR concentration 90 nM)
Outline: as §1

[7] = system: VDR homodimer (NR concentration 270 nM)
Outline: as §1

[8] = system: VDR:RXRa (NR concentration 270 nM, RXRa partner concentration 90 nM)
Outline: as §1

| Sequence | PBM binding z-score [1] | PBM binding z-score [2] | PBM binding z-score [3] | PBM binding z-score [4] | PBM binding z-score [5] | PBM binding z-score [6] | PBM binding z-score [7] | PBM binding z-score [8] |
| --- | --- | --- | --- | --- | --- | --- | --- | --- |
| TCTGCTAGGTCAGGTGGTCAGCTAACGAGCTGCC | 2.83 | 3.58 | 0.176 | 1.66 | 1.77 | 0.331 | -0.539 |  |
| GATACAGGGTCAGCTAGAGGGCAGAGTATGGAAA | 4.04 | 5.53 | 1.71 | 4.61 | 3.18 | 1.05 | 1.68 |  |
| GATACAGGGTCAGCTAGAGGTCAGAGTATGGAAA | 5.26 | 7.07 | 1.95 | 7.42 | 4.49 | 1.85 | 3.45 |  |
| ATCGTAAGGTCGTGAGGTGAGTATACAGAAAGGC | 2.41 | 2.71 | 2.09 | 3.5 | 3.65 | 2.95 | 1.45 |  |
| ATATGTAGGTTACATGCGGGTCATTCAGGCTATG | 2.51 | 2.18 | 0.745 | 3.16 | 2.85 | 0.633 | 2.05 |  |
| TCGAGTGGGTTACGGGGGCATTCAGGGATGAAGA | 2.26 | 2.35 | 2.33 | 2.74 | 4.08 | 2.2 | 3.66 |  |
| GCTGCTAGGTCATGTTGGTCAGCTAACGGGTACG | 3.21 | 4.33 | 1.85 | 2.51 | 2.83 | 1.39 | 1.44 |  |
| AACGAAAGGTCGACGAGGTGAGTATACACCGTTT | 3 | 3.73 | 1.64 | 4.41 | 3.85 | 0.519 | 0.772 |  |
| TAGCCTAGGTCATTGGGCTAGTATAGTACGCATC | 2.59 | 4.2 | 1.47 | 2.84 | 2.71 | 0.251 | 0.989 |  |
| CAGCCTAGTTCAGGGCCAGTATAGGAGGAACGTT | 0.7 | 0.665 | 0.532 | 0.15 | -0.00106 | -0.234 | 0.209 |  |
| CAACCTAGGTCACCGGAAGGTCAAAGTCCGCATG | 5.77 | 8.03 | 2.46 | 7.71 | 4.63 | 3.03 | 4.09 |  |
| CGTCCGAGGTCAATGCTAGGTCAGTGAAAGCATT | 4.93 | 6.71 | 4.03 | 6.61 | 4.6 | 2.97 | 4.57 |  |
| TCTGCTTGGTCAACGATGGTCAGCTAATCTGCTA | 0.448 | 0.624 | -0.0435 | 0.237 | 0.139 | -1.13 | -1.09 |  |
| CCTCGGAGGACAACAGGATGTCAGAGCTGCCAGA | 0.537 | 1.19 | -0.233 | -0.144 | 0.449 | -0.131 | -0.662 |  |
| CGAACTAGGTCACCAGGACAGTTAAGAGGTTGGA | 3.53 | 5.1 | 1.21 | 3.22 | 3.41 | 1.68 | 0.347 |  |
| TCGAGTAGGTTACGTGGGCATTCAGGGATGAAGA | 0.175 | 0.607 | 0.0477 | 0.631 | 0.726 | -0.426 | -0.34 |  |
| TAGCCTAGCTCATTCAGGGGCCAGTATAGAAAGC | -0.0305 | -0.378 | -0.495 | -0.481 | -0.465 | -0.799 | -0.369 |  |
| CGTCCAAGGTCACAGGAGGTCAGTGAAGACAGAT | 5.53 | 8.33 | 3.73 |  | 5.28 | 3.66 | 4.32 |  |
| CGAACTAGGTGATTGACAGGACAGTGAATAGTAA | 0.647 | 0.266 | 0.246 | -0.176 | 0.755 | 0.252 | 0.00262 |  |

| Sequence | PBM binding z-score [1] | PBM binding z-score [2] | PBM binding z-score [3] | PBM binding z-score [4] | PBM binding z-score [5] | PBM binding z-score [6] | PBM binding z-score [7] | PBM binding z-score [8] |
| --- | --- | --- | --- | --- | --- | --- | --- | --- |
| ACTCGGAGGACAAAGGTCACAGCTACGCCAGTGA | 5.26 | 6.99 | 1.55 |  | 4.23 | 1.62 | 2.46 |  |
| ACTAATTGGTCAGCTGAGGTCACACACAATTCGG | 4.72 | 4.46 | 1.68 | 4.65 | 5.12 | 5.41 | 3.46 |  |
| CGTCCAAGGTCAATGCGAGGTCAGTGAAAGCATT | 5.27 | 6.95 | 3.59 | 6.15 |  | 4.23 | 4.73 |  |
| AGTCAAAGTTCAGGACGAGGTCACGTAAAGCACG | 5.39 | 7.28 | 3.45 | 6.81 |  | 4.95 | 5.43 |  |
| CGTCCAAGGTCACCAGGTCAGTGAAAGCGACGTG | 5.13 | 7.7 | 3.61 | 7.13 | 4.45 | 4.12 | 3.44 |  |
| GATACAGGGTCAACTAGAGGCCAGAGTATGGAAA | 3.92 | 5.56 | 2.92 | 6.53 | 3.79 | 0.92 | 2.44 |  |
| CGAACTAGGTCACCAGGACAGCGAAGAGGTTGGA | 3.27 | 5.1 | 1.22 | 3.19 | 3.27 | 1.62 | 0.423 |  |
| GATACAGGGTGAAGGCCAGAGTACGCGTATTGAT | 0.673 | 0.704 | -0.695 | 0.721 |  | -0.473 | -0.248 |  |
| GATACGGGGTCAGCTAGAGGCCAGAGTATGGAAA | 4.12 | 6.6 | 3.39 | 7.4 | 4.28 | 1.14 | 2.68 |  |
| CGAACTAAGTCATCCAGGACAGTGAATACATTGA | 0.33 | 0.549 | 0.248 | 0.264 | 1.55 | 1.1 | 0.0279 |  |
| CGTCCAAGGTCAATGCAAGGTCAGTGAAAGCATT | 5.5 | 7.06 | 3.92 | 6.02 |  | 4.02 | 3.85 |  |
| ATACCAAGGTCATCGTGAGGTCGTTGATACTAAC | 4.72 | 6.27 | 3.76 | 6.49 |  | 3.91 | 5.41 |  |
| TAGCCTAGGTCATTGGGCCAGTATAGTACGCATC | 3 | 4.22 | 1.6 | 2.73 | 2.83 | 0.768 | 0.954 |  |
| AATACAGGGTCCTCGTAGGCCAGAGTACGCACAG | 0.334 | 0.183 | -0.129 | 0.449 | 1.16 | 0.203 | 0.487 |  |
| TCTCGGAGGTCACGAAGGTCAGAGCTTTCCAGAG | 5.66 | 8.12 | 3.05 |  | 4.64 | 2.29 | 5.14 |  |
| TCTGCTATGTCAACGATGGTCAGCTAATCTGCTA | 0.0556 | 0.346 | 0.208 | -0.181 | -0.297 | -1.24 | -1.12 |  |
| CCTCGGAGGACAACAGGAGGTCAAAGCTGCCAGA | 3.77 | 3.86 | 0.524 | 3.56 | 3.43 | 1.34 | 2.4 |  |
| TAGCCTAGGTCATTCAGGGGGCAGTATAGAAAGC | 4.09 | 5.84 | 2.37 | 4.33 | 3.8 | 2.11 | 3.36 |  |
| ATCGAAAGGTCGACGAGGAGAGTATACACCGTTT | 2.37 | 3.81 | 1.18 | 3.91 | 2.27 | -0.0264 | 0.681 |  |

| Sequence | PBM binding z-score [1] | PBM binding z-score [2] | PBM binding z-score [3] | PBM binding z-score [4] | PBM binding z-score [5] | PBM binding z-score [6] | PBM binding z-score [7] | PBM binding z-score [8] |
| --- | --- | --- | --- | --- | --- | --- | --- | --- |
| CGTCCAAGGTCAAGGTCACTGAAAGAGACTCGAA | 5.6 | 8.3 | 3.73 |  |  | 4.35 | 4.03 |  |
| AGTCAAAGGTCACTAGGTAACGTAAGATTCAGCT | 5.03 | 8.53 | 2.94 |  | 3.99 | 0.996 | 2.14 |  |
| TAGCCTAGGTCATTCAGGGGTCAGTATAGAAAGC | 5.2 | 6.28 | 2.75 | 5.8 | 4.22 | 2.13 | 4.47 |  |
| TCGAGTAGGTTAGGGGGGCATTCAGGGATGAAGA | 2.58 | 2.54 | 2.58 | 2.32 | 3.86 | 2.28 | 3.28 |  |
| CCTTACGGGTCTAGGTTATAGCACGGGTGGTACG | 0.113 | 0.0918 | -1.08 |  | 0.109 | 0.173 | -0.202 | -0.339 |
| CCTTACGGGTCCCTGACAGGTTATAGCATTTGGA | 0.357 | 0.233 | -0.553 | 0.295 | 0.389 | -0.0756 | 0.0432 |  |
| TGTCAAAGTTCTAAGGTAACGTAAGTATCCACAC | 0.168 | 0.585 | -0.0657 |  | 2.88 | 2.43 | -0.114 | 0.479 |
| TAGCCTAGGTCATGCGGGCCAGCATAGTGTCGGC | 2.9 | 4.27 | 0.374 | 3.13 | 3 | 0.747 | 0.502 |  |
| GCTGCTAGGTCAACTGATGGTGAGCTAAAGCTCG | 3.06 | 5.32 | 1.5 | 2.69 | 2.86 | 0.689 | -0.42 |  |
| AGTCAAAGGTCAGGACGAGGTAACGTAAAGCACG | 4.82 | 7.93 | 1.32 | 7.47 |  | 2.11 | 0.891 |  |
| CCTTACGGGTCACTCCAGGTTCTAGCATCGGAGT | 2.64 | 4.07 | 1.4 | 4.18 | 4.32 | 0.0825 | 1.07 |  |
| CCTACTGGGTCATTCAGAGGTCATTGATCATATG | 5.21 | 5.46 | 2.77 | 5.75 | 4.32 | 2.15 | 4.41 |  |
| CAAACCAGGTCACGAAAGGTCAAAGTCGAATGAC | 5.97 | 9.05 | 2.9 |  | 5.23 | 3.86 | 4.47 |  |
| ATCGAAACGTCGTGAGGTGAGTATACAGAAAGGC | -0.153 | 0.49 | -0.879 | 0.393 | 1.63 | 0.771 | -0.417 |  |
| CCTTACGGGTAACTCCAGGTTATAGCATCGGAGT | 0.239 | 0.528 | -0.483 | 0.381 | 3.22 | 0.292 | 0.21 |  |
| CCTGCTAGGTCAATGGTCAGCTCAAGCAGCTCGC | 3.02 | 4.32 | 1.88 | 1.92 | 2.23 | 0.708 | 0.174 |  |
| CAAACTAGGTCACAGGGGTCAAAGTCCGTGCGTA | 5.94 | 7.58 | 3.6 | 8.57 |  | 3 | 7.07 |  |
| ACTCGGAGGACAAACGTCAGAGCTACGCCAGTGA | 0.0238 | 1.15 | 0.497 | -0.425 | 0.312 | -0.476 | -0.183 |  |
| CGAACTAGGTCAAAGGTCAGTGAAAGGCGACGTA | 5.03 | 6.89 | 2.37 |  | 4.55 | 1.2 | 1.85 |  |
